From PubChem BioAssay AID1159580 (chemical genetic matrix, 2015)
The whole screen tested about 5,500 compounds, of which about 2,000 (36%) were called active. Roughly 18% stayed inconclusive and do not appear here. No stated cut-off is given here; in the data, active means normalized growth mostly below about 0.91 (no sharp cut-off); inconclusive means no clear call, values can overlap the other calls; inactive means mostly above about 0.92. The list shows a part of the results.

Assay: chemical genetic growth profiling, strain panel (AID 1159580);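 further: tested at 20 µM; growth read once vehicle control cultures reached saturation at 30 °C; 1 = growth at the plate median or of vehicle wells; lower values mean less growth of the strain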
Conditions: S. cerevisiae deletion strains, growth OD

Measured: normalized growth

C=CCc1ccccc1OCC(O)CN[C@]1(C)CCC[C@H](C(C)(C)NC(=O)CBr)C1 (some centres not stated)
inactive: locus YAL040C, strain CLN3, active compounds read low 1.01 | locus YER002W, strain NOP16, active compounds read low 1.02 | locus YGR229C, strain SMI1, active compounds read low 1.01 | locus YNL175C, strain NOP13, active compounds read low 1.08 | locus YNL197C, strain WHI3, active compounds read low 1.03 | locus YNL224C, strain SQS1, active compounds read low 1.02 | locus YOR083W, strain WHI5 (second series), active compounds read low 1.09
